From the supplement of paper PMC9694430
Where “and” joins values, the source holds several entries; their conditions need not be identical. Equal entries are not always repeated.

What was measured:
Assay in all cases: thermal shift delta Tm vs DMSO control; higher = stronger stabilization (binding)
Conditions in all cases: 12.5 µM; protein concentration 2 µM
LOC_OS02G45750-cb003 = test system: LOC_OS02G45750-cb003
How it was run: (§1)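 Purified, E. coli-expressed rice kinase domain constructs were tested by differential scanning fluorimetry in 96-well plates: 19.5 μl of 2 μM kinase in 100 mM potassium phosphate pH 7.5, 150 mM NaCl, 10% glycerol, 5 × SYPRO Orange, plus compound in DMSO. Fluorescence was read from 25°C to 95°C at 0.05°C/s. Melting temperatures came from Boltzmann fits, and the shift is the triplicate mean relative to protein with DMSO alone.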

LOC_OS02G54510-cb004 = test system: LOC_OS02G54510-cb004
How it was run: as §1

LOC_OS03G04050-cb001 = test system: LOC_OS03G04050-cb001
How it was run: as §1

LOC_OS03G12390-cb001 = test system: LOC_OS03G12390-cb001
How it was run: as §1

LOC_OS03G27990-cb004 = test system: LOC_OS03G27990-cb004
How it was run: as §1

LOC_OS03G50450-cb001 = test system: LOC_OS03G50450-cb001
How it was run: as §1

LOC_OS03G50810-cb003 = test system: LOC_OS03G50810-cb003
How it was run: as §1

LOC_OS04G35114-cb001 = test system: LOC_OS04G35114-cb001
How it was run: as §1

LOC_OS04G38480-cb003 = test system: T1, LOC_OS04G38480-cb003
T1 sequence (whole entry): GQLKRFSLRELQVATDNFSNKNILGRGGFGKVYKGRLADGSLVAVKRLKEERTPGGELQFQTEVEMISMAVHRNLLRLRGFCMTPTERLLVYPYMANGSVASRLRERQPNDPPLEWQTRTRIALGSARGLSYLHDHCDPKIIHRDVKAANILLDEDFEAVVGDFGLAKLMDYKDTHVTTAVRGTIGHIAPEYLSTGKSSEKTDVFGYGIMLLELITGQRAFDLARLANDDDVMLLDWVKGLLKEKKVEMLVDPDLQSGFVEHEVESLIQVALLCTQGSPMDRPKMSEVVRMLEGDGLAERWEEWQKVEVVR
How it was run: as §1

LOC_OS04G41100-cb001 = test system: T2, LOC_OS04G41100-cb001
T2 sequence (whole entry): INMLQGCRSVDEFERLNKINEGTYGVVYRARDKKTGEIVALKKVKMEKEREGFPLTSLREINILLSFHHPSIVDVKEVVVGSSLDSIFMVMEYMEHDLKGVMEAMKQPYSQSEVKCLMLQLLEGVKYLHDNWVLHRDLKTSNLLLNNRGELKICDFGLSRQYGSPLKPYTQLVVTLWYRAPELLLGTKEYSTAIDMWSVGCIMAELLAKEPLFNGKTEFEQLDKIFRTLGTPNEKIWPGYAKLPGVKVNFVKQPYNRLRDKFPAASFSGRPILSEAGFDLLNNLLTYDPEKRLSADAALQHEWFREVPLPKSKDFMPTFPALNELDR
How it was run: as §1

LOC_OS04G57630-cb004 = test system: LOC_OS04G57630-cb004
How it was run: as §1

LOC_OS05G07850-cb002 = test system: LOC_OS05G07850-cb002
How it was run: as §1

LOC_OS05G16824-cb004 = test system: LOC_OS05G16824-cb004
How it was run: as §1

LOC_OS05G28520-cb001 = test system: LOC_OS05G28520-cb001
How it was run: as §1

LOC_OS05G30820-cb001 = test system: LOC_OS05G30820-cb001
How it was run: as §1

LOC_OS05G43570-cb004 = test system: LOC_OS05G43570-cb004
How it was run: as §1

LOC_OS06G16330-cb003 = test system: LOC_OS06G16330-cb003
LOC_OS06G16330-cb003, sequence (as listed by the source): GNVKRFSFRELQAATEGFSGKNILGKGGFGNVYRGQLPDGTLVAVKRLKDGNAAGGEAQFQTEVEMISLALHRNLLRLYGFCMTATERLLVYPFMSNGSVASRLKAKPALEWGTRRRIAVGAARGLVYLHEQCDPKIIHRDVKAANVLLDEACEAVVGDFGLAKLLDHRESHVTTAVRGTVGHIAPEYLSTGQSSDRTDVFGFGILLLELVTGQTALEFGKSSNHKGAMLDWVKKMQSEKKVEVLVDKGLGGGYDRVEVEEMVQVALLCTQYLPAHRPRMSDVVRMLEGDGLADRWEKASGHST
How it was run: as §1

LOC_OS06G22820-cb001 = test system: T3, LOC_OS06G22820-cb001
T3 sequence (whole entry): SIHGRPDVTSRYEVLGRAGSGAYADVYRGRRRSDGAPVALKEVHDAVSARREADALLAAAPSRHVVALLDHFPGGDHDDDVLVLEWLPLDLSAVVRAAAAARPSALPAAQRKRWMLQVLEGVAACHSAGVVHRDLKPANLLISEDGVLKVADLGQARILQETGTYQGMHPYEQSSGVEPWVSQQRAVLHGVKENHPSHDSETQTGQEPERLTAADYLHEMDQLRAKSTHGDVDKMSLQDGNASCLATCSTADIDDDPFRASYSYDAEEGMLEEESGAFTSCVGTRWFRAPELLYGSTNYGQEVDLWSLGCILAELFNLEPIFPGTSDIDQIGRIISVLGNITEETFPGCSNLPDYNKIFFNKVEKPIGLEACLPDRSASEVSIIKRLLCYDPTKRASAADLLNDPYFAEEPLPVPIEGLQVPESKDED
How it was run: as §1

LOC_OS07G06570-cb004 = test system: LOC_OS07G06570-cb004
How it was run: as §1

LOC_OS07G07230-cb001 = test system: LOC_OS07G07230-cb001
How it was run: as §1

SMILES | thermal shift delta Tm (LOC_OS02G45750-cb003) | thermal shift delta Tm (LOC_OS02G54510-cb004) | thermal shift delta Tm (LOC_OS03G04050-cb001) | thermal shift delta Tm (LOC_OS03G12390-cb001) | thermal shift delta Tm (LOC_OS03G27990-cb004) | thermal shift delta Tm (LOC_OS03G50450-cb001) | thermal shift delta Tm (LOC_OS03G50810-cb003) | thermal shift delta Tm (LOC_OS04G35114-cb001) | thermal shift delta Tm (LOC_OS04G38480-cb003) | thermal shift delta Tm (LOC_OS04G41100-cb001) | thermal shift delta Tm (LOC_OS04G57630-cb004) | thermal shift delta Tm (LOC_OS05G07850-cb002) | thermal shift delta Tm (LOC_OS05G16824-cb004) | thermal shift delta Tm (LOC_OS05G28520-cb001) | thermal shift delta Tm (LOC_OS05G30820-cb001) | thermal shift delta Tm (LOC_OS05G43570-cb004) | thermal shift delta Tm (LOC_OS06G16330-cb003) | thermal shift delta Tm (LOC_OS06G22820-cb001) | thermal shift delta Tm (LOC_OS07G06570-cb004) | thermal shift delta Tm (LOC_OS07G07230-cb001)
Cc1cc(C(=O)NOCCO)c(Nc2ccc(I)cc2F)n(C)c1=O | -0.39 °C | 0.03 °C | 0.19 °C | -0.3 °C | 0.02 °C | 1.11 °C | -0.06 °C | 0.41 °C | 0.64 °C | 0.58 °C | 0.11 °C | 0.04 °C | -9.58 °C | -0.17 °C | 0.7 °C | 0.18 °C | -0.11 °C | 0.38 °C | 1.15 °C | 0.15 °C
O=C1NC(=O)/C(=C/c2cccc(C(F)(F)F)c2)S1 | 0.26 °C | 0.26 °C | 0.76 °C | 0.17 °C | 0.26 °C | 0.29 °C | 0.08 °C | 0.62 °C | -0.19 °C | 0.43 °C | 0.39 °C | 1.33 °C | -0.21 °C | 0.59 °C | 0.46 °C | 0.27 °C | 0.26 °C | 0.44 °C | 0.68 °C | 0.58 °C
Cc1nc(Nc2n[nH]c3c2CN(C(=O)N[C@H](CN(C)C)c2ccccc2)C3(C)C)c2sccc2n1 | 0.94 °C | 0.82 °C | 0.62 °C | 3.19 °C | 0.55 °C | 0.78 °C | 1.44 °C | 3.07 °C | 0.43 °C | 0.63 °C | 0.4 °C | 1.45 °C | 5.08 °C | 2.24 °C | 0.45 °C | 1.95 °C | 0.72 °C | 2 °C | 1.67 °C | 0.02 °C
COc1cc(OC)cc(N(CCNC(C)C)c2ccc3ncc(-c4cnn(C)c4)nc3c2)c1 | 1.81 °C | 2.46 °C | 0.37 °C | 0.27 °C | 0.3 °C | 0.28 °C | 0.45 °C | 0.74 °C | 2.14 °C | 0.41 °C | 0.11 °C | 3.45 °C | -0.05 °C | 0 °C | 0.18 °C | 0.08 °C | 0.79 °C | 0.32 °C | 1.94 °C | 0.52 °C
O=c1cc(N2CCOCC2)oc2c(-c3ccccc3)cccc12 | 0.29 °C | 0 °C | 0.47 °C | 0.68 °C | -0.02 °C | 0.21 °C | 0.41 °C | 0.16 °C | 0.52 °C | 0.8 °C | 0.2 °C | 1.02 °C | 0.85 °C | 0.91 °C | 0.41 °C | 0.98 °C | 0.37 °C | 1.05 °C | 0.89 °C | -0.39 °C
COc1ccc(F)c(F)c1C(=O)c1cnc(NC2CCN(S(C)(=O)=O)CC2)nc1N | 1.63 °C | -0.08 °C | 0.26 °C | -0.05 °C | 0.19 °C | 0.18 °C | 0.05 °C | 0.62 °C | 1.07 °C | 0.79 °C | 0.37 °C | 3.17 °C | -1.46 °C | 0.04 °C | 0.47 °C | 0.11 °C | 1.56 °C | 0.23 °C | 0.61 °C | 0.3 °C
Cc1cc(CS(=O)(=O)c2ccccc2)cc(OCc2ccc(CN3CCC[C@@H]3CO)cc2)c1 | -0.41 °C | 0.16 °C | 0.65 °C | -0.25 °C | 0.41 °C | 0.6 °C | 0.23 °C | 0.57 °C | 0.83 °C | 0.44 °C | 0.05 °C | -0.44 °C | -3.52 °C | 0.56 °C | 0.38 °C | 0.08 °C | -0.51 °C | 0.68 °C | 1.18 °C | 0.08 °C
COc1cc2ncnc(Nc3cccc(Cl)c3F)c2cc1OC(=O)N1CCN(C)C[C@H]1C | 1.31 °C | 0.53 °C | 0.43 °C | 0.01 °C | 0.33 °C | 0.9 °C | 0.48 °C | 3.07 °C | 1.2 °C | 0.24 °C | 0.65 °C | 9.1 °C | -0.19 °C | 0.6 °C | 0.5 °C | 0.72 °C | 2.26 °C | 0.6 °C | 1.12 °C | 0.94 °C
O=C1Nc2ccc(I)cc2/C1=C/c1cc(Br)c(O)c(Br)c1 | 0 °C | 1.04 °C | 0.81 °C | 6.08 °C | 2.06 °C | 1.49 °C | 4.01 °C | 1.76 °C | -0.73 °C | 0.75 °C | -0.66 °C | 7.59 °C | -3.03 °C | 2.07 °C | 1.54 °C | 0.73 °C | 1.63 °C | 0.94 °C | 1.22 °C | 1.47 °C
CN(c1ncccc1CNc1nc(Nc2ccc3c(c2)CC(=O)N3)ncc1C(F)(F)F)S(C)(=O)=O | 6.83 °C and 7.06 °C | 1.05 °C and 1.09 °C | 0.54 °C and 0.38 °C | 3.95 °C and 4.88 °C | 2.23 °C and 2.44 °C | 2.36 °C and 2.48 °C | 3.64 °C and 4.1 °C | 4.17 °C and 4.61 °C | 1.77 °C and 2.12 °C | 1.82 °C and 1.92 °C | 1.44 °C and 2.05 °C | 8.97 °C and 9.58 °C | 9.12 °C and 9.67 °C | 0.98 °C and 1.52 °C | 4.26 °C and 3.92 °C | 0.77 °C and 0.58 °C | 4.21 °C and 5.5 °C | -0.01 °C and -0.19 °C | 0.81 °C and 1.35 °C | 0.45 °C and 0.44 °C
Cc1ccc(C(=O)Nc2ccc(Oc3cc4cnn(C)c4cc3-c3cn[nH]c3)c(F)c2)c(=O)n1-c1ccc(F)cc1 | 1.6 °C | 0.17 °C | 1.07 °C | 0.61 °C | 0.79 °C | 1.3 °C | 1.13 °C | 0.73 °C | 3.19 °C | 1.32 °C | 1.06 °C | 12.9 °C | 0.64 °C | 0.91 °C | 0.24 °C | 1.08 °C | 5.02 °C | 1.28 °C | 1.37 °C | -0.23 °C
CCOc1cn(-c2ccc(F)cc2C)nc1C(=O)Nc1ccc(Oc2ccnc3cc(OC)c(OC)cc23)c(F)c1 | 1.39 °C | 0.07 °C | 0.15 °C | 0.26 °C | 0.2 °C | 0.09 °C | 1.07 °C | 1.9 °C | 2.19 °C | 0.88 °C | 2.05 °C | 11.1 °C | -0.65 °C | 0.31 °C | 0.28 °C | 0.24 °C | 3.99 °C | 0.19 °C | 0.82 °C | 0.19 °C
